Experimental data taken from PMC5540273 (PLoS ONE, 2017).

Legend:
Settings in all cases: concentration: 1 μM, replicates: in singlicate; n = 1
CHEK2 = test system: CHEK2
CIT = test system: CIT
CLK1 = test system: CLK1
CLK2 = test system: CLK2
CLK3 = test system: CLK3
CLK4 = test system: CLK4
CSF1R-autoinhibited = test system: CSF1R-autoinhibited
CSF1R = test system: CSF1R
CSK = test system: CSK
CSNK1A1L = test system: CSNK1A1L
CSNK1A1 = test system: CSNK1A1
CSNK1D = test system: CSNK1D
CSNK1E = test system: CSNK1E
CSNK1G1 = test system: CSNK1G1
CSNK1G2 = test system: CSNK1G2
CSNK1G3 = test system: CSNK1G3
CSNK2A1 = test system: CSNK2A1
CSNK2A2 = test system: CSNK2A2
CTK = test system: T1, CTK
T1 construct: gene MATK

DAPK1 = test system: DAPK1
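Also: KINOMEscan kinase panel screen.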

COc1ccccc1-c1ccc2c(NC(=O)C3CC3)n[nH]c2n1 [SB-711239]
%Inh (CHEK2): 19% | %Inh (CIT): 22% | %Inh (CLK1): 3% | %Inh (CLK2): 0% | %Inh (CLK3): 0% | %Inh (CLK4): 33% | %Inh (CSF1R-autoinhibited): 30% | %Inh (CSF1R): 0% | %Inh (CSK): 62% | %Inh (CSNK1A1L): 6% | %Inh (CSNK1A1): 10% | %Inh (CSNK1D): 0% | %Inh (CSNK1E): 2% | %Inh (CSNK1G1): 0% | %Inh (CSNK1G2): 5% | %Inh (CSNK1G3): 11% | %Inh (CSNK2A1): 0% | %Inh (CSNK2A2): 0% | %Inh (CTK): 0% | %Inh (DAPK1): 0%

Cc1ccccc1-n1cnc2c(N)ncnc21 [SKF-97510]
%Inh (CHEK2): 0% | %Inh (CIT): 0% | %Inh (CLK1): 2% | %Inh (CLK2): 26% | %Inh (CLK3): 0% | %Inh (CLK4): 0% | %Inh (CSF1R-autoinhibited): 0% | %Inh (CSF1R): 6% | %Inh (CSK): 7% | %Inh (CSNK1A1L): 0% | %Inh (CSNK1A1): 0% | %Inh (CSNK1D): 5% | %Inh (CSNK1E): 11% | %Inh (CSNK1G1): 0% | %Inh (CSNK1G2): 0% | %Inh (CSNK1G3): 0% | %Inh (CSNK2A1): 0% | %Inh (CSNK2A2): 0% | %Inh (CTK): 0% | %Inh (DAPK1): 94.8%

CN(C)CCN(C)C(=O)c1cc(-c2ccncc2)c(-c2ccc(Cl)c(O)c2)o1.Cl.Cl [SB-710397]
%Inh (CHEK2): 12% | %Inh (CIT): 21% | %Inh (CLK1): 18% | %Inh (CLK2): 0% | %Inh (CLK3): 9% | %Inh (CLK4): 25% | %Inh (CSF1R-autoinhibited): 0% | %Inh (CSF1R): 3% | %Inh (CSK): 0% | %Inh (CSNK1A1L): 20% | %Inh (CSNK1A1): 62% | %Inh (CSNK1D): 90% | %Inh (CSNK1E): 93.4% | %Inh (CSNK1G1): 0% | %Inh (CSNK1G2): 0% | %Inh (CSNK1G3): 14% | %Inh (CSNK2A1): 0% | %Inh (CSNK2A2): 4% | %Inh (CTK): 0% | %Inh (DAPK1): 4%

Nc1ncnc2[nH]c(-c3ccccc3)nc12 [AH5015]
%Inh (CHEK2): 0% | %Inh (CIT): 9% | %Inh (CLK1): 67% | %Inh (CLK2): 57% | %Inh (CLK3): 0% | %Inh (CLK4): 71% | %Inh (CSF1R-autoinhibited): 7% | %Inh (CSF1R): 13% | %Inh (CSK): 0% | %Inh (CSNK1A1L): 1% | %Inh (CSNK1A1): 0% | %Inh (CSNK1D): 21% | %Inh (CSNK1E): 14% | %Inh (CSNK1G1): 11% | %Inh (CSNK1G2): 0% | %Inh (CSNK1G3): 9% | %Inh (CSNK2A1): 29% | %Inh (CSNK2A2): 100% | %Inh (CTK): 5% | %Inh (DAPK1): 4%

COC(=O)c1c(-c2ccccc2)c2cc(OC)ccc2c(=O)n1Cc1ccccc1
%Inh (CHEK2): 15% | %Inh (CIT): 6% | %Inh (CLK1): 0% | %Inh (CLK2): 4% | %Inh (CLK3): 0% | %Inh (CLK4): 5% | %Inh (CSF1R-autoinhibited): 20% | %Inh (CSF1R): 51% | %Inh (CSK): 0% | %Inh (CSNK1A1L): 4% | %Inh (CSNK1A1): 9% | %Inh (CSNK1D): 0% | %Inh (CSNK1E): 0% | %Inh (CSNK1G1): 8% | %Inh (CSNK1G2): 0% | %Inh (CSNK1G3): 0% | %Inh (CSNK2A1): 0% | %Inh (CSNK2A2): 27% | %Inh (CTK): 26% | %Inh (DAPK1): 37%

Cc1csc(-c2nc(Nc3ccncc3)c3ccccc3n2)n1 [GW869640]
%Inh (CHEK2): 15% | %Inh (CIT): 61% | %Inh (CLK1): 15% | %Inh (CLK2): 19% | %Inh (CLK3): 35% | %Inh (CLK4): 8% | %Inh (CSF1R-autoinhibited): 28% | %Inh (CSF1R): 0% | %Inh (CSK): 3% | %Inh (CSNK1A1L): 10% | %Inh (CSNK1A1): 28% | %Inh (CSNK1D): 46% | %Inh (CSNK1E): 41% | %Inh (CSNK1G1): 0% | %Inh (CSNK1G2): 9% | %Inh (CSNK1G3): 0% | %Inh (CSNK2A1): 28% | %Inh (CSNK2A2): 26% | %Inh (CTK): 36% | %Inh (DAPK1): 22%

COc1ccc(C2=C(Nc3cccc(C(=O)O)c3)C(=O)NC2=O)cc1 [SB-390765]
%Inh (CHEK2): 0% | %Inh (CIT): 0% | %Inh (CLK1): 11% | %Inh (CLK2): 3% | %Inh (CLK3): 8% | %Inh (CLK4): 4% | %Inh (CSF1R-autoinhibited): 26% | %Inh (CSF1R): 18% | %Inh (CSK): 12% | %Inh (CSNK1A1L): 11% | %Inh (CSNK1A1): 15% | %Inh (CSNK1D): 14% | %Inh (CSNK1E): 0% | %Inh (CSNK1G1): 11% | %Inh (CSNK1G2): 0% | %Inh (CSNK1G3): 3% | %Inh (CSNK2A1): 18% | %Inh (CSNK2A2): 10% | %Inh (CTK): 43% | %Inh (DAPK1): 5%

Cc1cc(NCC(c2ccccc2)c2ccccc2)nc(NCc2ccc(C(F)(F)F)cc2)n1 [GW497681]
%Inh (CHEK2): 18% | %Inh (CIT): 30% | %Inh (CLK1): 15% | %Inh (CLK2): 0% | %Inh (CLK3): 37% | %Inh (CLK4): 15% | %Inh (CSF1R-autoinhibited): 30% | %Inh (CSF1R): 6% | %Inh (CSK): 0% | %Inh (CSNK1A1L): 2% | %Inh (CSNK1A1): 0% | %Inh (CSNK1D): 0% | %Inh (CSNK1E): 34% | %Inh (CSNK1G1): 0% | %Inh (CSNK1G2): 0% | %Inh (CSNK1G3): 22% | %Inh (CSNK2A1): 0% | %Inh (CSNK2A2): 0% | %Inh (CTK): 0% | %Inh (DAPK1): 2%

Cc1nnc(-c2ccc3occ(-c4ccc(S(C)=O)cc4)c3c2)[nH]1 (centres unmarked)
%Inh (CHEK2): 10% | %Inh (CIT): 0% | %Inh (CLK1): 0% | %Inh (CLK2): 22% | %Inh (CLK3): 0% | %Inh (CLK4): 29% | %Inh (CSF1R-autoinhibited): 8% | %Inh (CSF1R): 5% | %Inh (CSK): 0% | %Inh (CSNK1A1L): 26% | %Inh (CSNK1A1): 0% | %Inh (CSNK1D): 0% | %Inh (CSNK1E): 0% | %Inh (CSNK1G1): 8% | %Inh (CSNK1G2): 4% | %Inh (CSNK1G3): 0% | %Inh (CSNK2A1): 63% | %Inh (CSNK2A2): 72% | %Inh (CTK): 21% | %Inh (DAPK1): 10%

COc1cc(Nc2nccc(N3CCC(NC(=O)Nc4cc(C)ccc4C)C3)n2)cc(OC)c1OC (centres unmarked) [GSK1379762]
%Inh (CHEK2): 0% | %Inh (CIT): 11% | %Inh (CLK1): 32% | %Inh (CLK2): 6% | %Inh (CLK3): 0% | %Inh (CLK4): 29% | %Inh (CSF1R-autoinhibited): 0% | %Inh (CSF1R): 14% | %Inh (CSK): 0% | %Inh (CSNK1A1L): 17% | %Inh (CSNK1A1): 3% | %Inh (CSNK1D): 0% | %Inh (CSNK1E): 13% | %Inh (CSNK1G1): 1% | %Inh (CSNK1G2): 0% | %Inh (CSNK1G3): 22% | %Inh (CSNK2A1): 25% | %Inh (CSNK2A2): 0% | %Inh (CTK): 8% | %Inh (DAPK1): 0%
